27 compounds from PubChem BioAssay AID547 (Emory University Molecular Libraries Screening Center, 2006) can be followed below.

The campaign covered roughly 1,300 compounds. About 10 (0.8%) were called active. The sample holds actives, similar compounds and a random draw of the others, so the mix is not that of the screen. No rule for the calls is given here.

The target of this assay is Chaperone protein DnaK (Escherichia coli (strain K12)) (UniProt P0A6Y8). The assay is described as follows: blockers of bacterial DnaK function – luminescence, E. coli K12, primary screen (AID 547).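 Also: tested at 10 µM.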 As to conditions: DnaK chaperone assay, luminescence read-out; active compounds read low.
Regarding `Cc1nc2ccccn2c(=O)c1CCN1CCC(C(=O)c2ccc(F)cc2)CC1`, the luminescence is 2.5e+06 cps (inactive).

Consider `C=CCc1ccccc1OCC(O)CNC(C)C` (configuration not stated), for which the luminescence was 2.8e+06 cps (inactive). In the case of `CC#C[C@]1(O)CC[C@H]2[C@@H]3CCC4=CC(=O)CCC4=C3[C@@H](c3ccc(N(C)C)cc3)C[C@@]21C`, the luminescence was 2e+06 cps (inactive). `CC(N)=NCCC[C@H](N)C(=O)O`: the luminescence is 2.6e+06 cps (inactive). Next, `CCCC(=O)NCCc1c2n(c3ccc(OC)cc13)CCCc1ccccc1-2`: 2.6e+06 cps (inactive); `N#CC(Cc1ccc(O)c(O)c1)C(=O)N1CCc2ccccc21` (configuration not stated): 2.2e+06 cps (inactive). As for `Cc1ccccc1N1CCN(S(=O)(=O)C[C@]23CCC(CC2NC(=O)[C@@H](N)CCS(C)(=O)=O)C3(C)C)CC1` (some centres not stated), the luminescence is 2.6e+06 cps (inactive). As to `CCC1(O)CC2CN(CCc3c([nH]c4ccccc34)[C@@](C(=O)OC)(c3cc4c(cc3OC)N(C)C3[C@]45CCN4CC=C[C@@](CC)([C@@H](OC(C)=O)[C@]3(O)C(=O)OC)[C@H]45)C2)C1` (some centres not stated), the luminescence is 2.4e+06 cps (inactive).

As for `Cc1c(C)c2c(c(C)c1O)CCC(C)(CN1CCN(c3cc(N4CCCC4)nc(N4CCCC4)n3)CC1)O2` (configuration not stated), the luminescence was 2.6e+06 cps (inactive). Take `COc1cc([C@@H]2c3cc4c(cc3[C@H](O)C3COC(=O)[C@@H]32)OCO4)cc(OC)c1OC` (some centres not stated): the luminescence is 2.6e+06 cps (inactive). For `COc1ccc(-c2ccc(N)[n+](CCCC(=O)O)n2)cc1`, the luminescence was 2.3e+06 cps (inactive). The result for `NC12CC3CC(CC(C3)C1)C2` reads 2.3e+06 cps (inactive).

For the compound `C[C@@H]1C(=O)NC2=Nc3cccc(Cl)c3CN21`, the luminescence is 2.4e+06 cps (inactive). Next, `Brc1ccc([C@H]2CN3CCSC3=N2)cc1`: 2.2e+06 cps (inactive).

As for `CC(=O)NCCc1ccc(O)c(O)c1`, the luminescence was 2.8e+06 cps (inactive). In the case of `COc1cc2nc(N3CCN(C(=O)OCc4ccccc4)C(C(=O)NC(C)(C)C)C3)nc(N)c2cc1OC` (configuration not stated), the luminescence was 2.3e+06 cps (inactive). The result for `CCCCCCCCCCCCCCCC(=O)NCCO` reads 2.9e+06 cps (inactive).

Turning to `CC1(C)C(=O)N(CCN2CCC(C(=O)c3ccc(F)cc3)CC2)c2ccccc21`, the luminescence is 2.6e+06 cps (inactive). Take `CCSC(=N)N`: the luminescence was 2.4e+06 cps (inactive).

As for `C[C@H]1CC2C3CCC4=CC(=O)C=C[C@]4(C)[C@@]3(Cl)[C@@H](O)C[C@]2(C)[C@@]1(O)C(=O)CO` (some centres not stated), the luminescence was 2.6e+06 cps (inactive). Consider `Nc1ncnc2c1nc(Sc1ccc(Cl)cc1)n2C1OC2COP(=O)(O)O[C@@H]2[C@@H]1O` (some centres not stated), for which the luminescence is 2.7e+06 cps (inactive). Turning to `NCCS`, the luminescence is 2.4e+06 cps (inactive).

As for `CCCCCCCCCCCCCCCCCCOC[C@H](COP(=O)([O-])OCC[N+](C)(C)C)OC`, the luminescence was 2.6e+06 cps (inactive). As to `N[C@@H](Cc1c[nH]c2ccccc12)C(=O)O`, the luminescence was 2.2e+06 cps (inactive). In the case of `COc1ccc(/C=C/C(=O)Nc2ccccc2C(=O)O)cc1OC`, the luminescence is 1.6e+06 cps (active). The result for `O=C(O)/C=C/c1cnc[nH]1` reads 2.2e+06 cps (inactive); that for `COc1cccc(-c2cc(=O)c3ccccc3o2)c1N`, 2.2e+06 cps (inactive).
